Measured values from publication PMC9911399, “Two distinct binding modes provide the RNA-binding protein RbFox with extraordinary sequence specificity”.
Changes are numbered by the printed parent chain; changes in the protein carry UniProt numbers. In all, about 16,000 sequences were measured (“ka relative to ugcaugu”: median about 0.0091, highest 2% from about 0.032 on). The sample holds the highest values, similar sequences and a random draw of the others, so the mix is not that of the screen.

T1: RBFOX1 RRM (Homo sapiens, UniProt Q9NWB1 109-208)
T1 sequence: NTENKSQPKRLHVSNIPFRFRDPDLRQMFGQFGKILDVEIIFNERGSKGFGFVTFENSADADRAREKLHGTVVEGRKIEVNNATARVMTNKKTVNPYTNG

B1: UCAAACU (DNA:RNA)
RNA: GGGAGACCGGAAUUCAGAUUGUCCUCAAACUUUAAAUCCCGUCGUAGCCACCA
DNA 1: CAATCTGAATTCCGGTCTCCC
DNA 2: TGGTGGCTACGACGGGATT
B2: AUUAGUA (DNA:RNA)
RNA: B1 RNA with U25A, C26U, A27U, A29G, C30U, U31A
DNA 1: CAATCTGAATTCCGGTCTCCC
DNA 2: TGGTGGCTACGACGGGATT
B3: CGGAAGU (DNA:RNA)
RNA: B1 RNA with U25C, C26G, A27G, C30G
DNA 1: CAATCTGAATTCCGGTCTCCC
DNA 2: TGGTGGCTACGACGGGATT
B4: UCUUCCA (DNA:RNA)
RNA: B1 RNA with A27U, A28U, A29C, U31A
DNA 1: CAATCTGAATTCCGGTCTCCC
DNA 2: TGGTGGCTACGACGGGATT
B5: CCGCCUG (DNA:RNA)
RNA: B1 RNA with U25C, A27G, A28C, A29C, C30U, U31G
DNA 1: CAATCTGAATTCCGGTCTCCC
DNA 2: TGGTGGCTACGACGGGATT
B6: GCCUGUG (DNA:RNA)
RNA: B1 RNA with U25G, A27C, A28U, A29G, C30U, U31G
DNA 1: CAATCTGAATTCCGGTCTCCC
DNA 2: TGGTGGCTACGACGGGATT
B7: CGCCUUG (DNA:RNA)
RNA: GGGAGACCGGAAUUCAGAUUGUCCCGCCUUGUUAAAUCCCGUCGUAGCCACCA
DNA 1: CAATCTGAATTCCGGTCTCCC
DNA 2: TGGTGGCTACGACGGGATT
B8: GCCUGUC (DNA:RNA)
RNA: B7 RNA with C25G, G26C, C28U, U29G, G31C
DNA 1: CAATCTGAATTCCGGTCTCCC
DNA 2: TGGTGGCTACGACGGGATT
B9: GCCUUGC (DNA:RNA)
RNA: B7 RNA with C25G, G26C, C28U, U30G, G31C
DNA 1: CAATCTGAATTCCGGTCTCCC
DNA 2: TGGTGGCTACGACGGGATT
B10: GCCCCUG (DNA:RNA)
RNA: B7 RNA with C25G, G26C, U29C
DNA 1: CAATCTGAATTCCGGTCTCCC
DNA 2: TGGTGGCTACGACGGGATT
B11: GCCCGCU (DNA:RNA)
RNA: B1 RNA with U25G, A27C, A28C, A29G
DNA 1: CAATCTGAATTCCGGTCTCCC
DNA 2: TGGTGGCTACGACGGGATT
B12: CGCCUGC (DNA:RNA)
RNA: B7 RNA with U30G, G31C
DNA 1: CAATCTGAATTCCGGTCTCCC
DNA 2: TGGTGGCTACGACGGGATT
B13: GCCUGCU (DNA:RNA)
RNA: B1 RNA with U25G, A27C, A28U, A29G
DNA 1: CAATCTGAATTCCGGTCTCCC
DNA 2: TGGTGGCTACGACGGGATT
B14: GCUGCUU (DNA:RNA)
RNA: B1 RNA with U25G, A27U, A28G, A29C, C30U
DNA 1: CAATCTGAATTCCGGTCTCCC
DNA 2: TGGTGGCTACGACGGGATT
B15: GCUUGCC (DNA:RNA)
RNA: B1 RNA with U25G, A27U, A28U, A29G, U31C
DNA 1: CAATCTGAATTCCGGTCTCCC
DNA 2: TGGTGGCTACGACGGGATT
B16: GCCCUGC (DNA:RNA)
RNA: B7 RNA with C25G, G26C, U30G, G31C
DNA 1: CAATCTGAATTCCGGTCTCCC
DNA 2: TGGTGGCTACGACGGGATT
B17: CAACUCA (DNA:RNA)
RNA: B7 RNA with G26A, C27A, U30C, G31A
DNA 1: CAATCTGAATTCCGGTCTCCC
DNA 2: TGGTGGCTACGACGGGATT
B18: GAUCAAG (DNA:RNA)
RNA: B7 RNA with C25G, G26A, C27U, U29A, U30A
DNA 1: CAATCTGAATTCCGGTCTCCC
DNA 2: TGGTGGCTACGACGGGATT
B19: CAUAUGA (DNA:RNA)
RNA: B7 RNA with G26A, C27U, C28A, U30G, G31A
DNA 1: CAATCTGAATTCCGGTCTCCC
DNA 2: TGGTGGCTACGACGGGATT
B20: ACAUCGA (DNA:RNA)
RNA: B1 RNA with U25A, A28U, A29C, C30G, U31A
DNA 1: CAATCTGAATTCCGGTCTCCC
DNA 2: TGGTGGCTACGACGGGATT
B21: AUUACAG (DNA:RNA)
RNA: B7 RNA with C25A, G26U, C27U, C28A, U29C, U30A
DNA 1: CAATCTGAATTCCGGTCTCCC
DNA 2: TGGTGGCTACGACGGGATT
B22: GUCGCUU (DNA:RNA)
RNA: B7 RNA with C25G, G26U, C28G, U29C, G31U
DNA 1: CAATCTGAATTCCGGTCTCCC
DNA 2: TGGTGGCTACGACGGGATT
B23: ACCUGCA (DNA:RNA)
RNA: B1 RNA with U25A, A27C, A28U, A29G, U31A
DNA 1: CAATCTGAATTCCGGTCTCCC
DNA 2: TGGTGGCTACGACGGGATT
B24: CGCUGCA (DNA:RNA)
RNA: B7 RNA with C28U, U29G, U30C, G31A
DNA 1: CAATCTGAATTCCGGTCTCCC
DNA 2: TGGTGGCTACGACGGGATT
B25: GCCUGCA (DNA:RNA)
RNA: B1 RNA with U25G, A27C, A28U, A29G, U31A
DNA 1: CAATCTGAATTCCGGTCTCCC
DNA 2: TGGTGGCTACGACGGGATT
B26: GCCUGCG (DNA:RNA)
RNA: B7 RNA with C25G, G26C, C28U, U29G, U30C
DNA 1: CAATCTGAATTCCGGTCTCCC
DNA 2: TGGTGGCTACGACGGGATT
B27: GUCCGCC (DNA:RNA)
RNA: B7 RNA with C25G, G26U, U29G, U30C, G31C
DNA 1: CAATCTGAATTCCGGTCTCCC
DNA 2: TGGTGGCTACGACGGGATT
B28: GCCUGCC (DNA:RNA)
RNA: B1 RNA with U25G, A27C, A28U, A29G, U31C
DNA 1: CAATCTGAATTCCGGTCTCCC
DNA 2: TGGTGGCTACGACGGGATT
B29: CUGUAGC (DNA:RNA)
RNA: B7 RNA with G26U, C27G, C28U, U29A, U30G, G31C
DNA 1: CAATCTGAATTCCGGTCTCCC
DNA 2: TGGTGGCTACGACGGGATT
B30: CGCACUC (DNA:RNA)
RNA: B7 RNA with C28A, U29C, G31C
DNA 1: CAATCTGAATTCCGGTCTCCC
DNA 2: TGGTGGCTACGACGGGATT
B31: AAGUAUU (DNA:RNA)
RNA: B1 RNA with U25A, C26A, A27G, A28U, C30U
DNA 1: CAATCTGAATTCCGGTCTCCC
DNA 2: TGGTGGCTACGACGGGATT

Biological target: T1, RBFOX1 RRM
Experiment: EMSA; HiTS-Eq, 1 nM pool, 10 min; buffer printed only for the single-RNA assays: 10 mM Tris pH 7.5, 150 mM NaCl, 3.4 mM EDTA, 0.001% NP-40, 30 C
Conditions: tags: His6 N-terminal (pET28a); label: 5' 32P
Method in brief: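 Purified wild-type or mutant RbFox RRM at increasing concentrations was equilibrated with 1 nM of 5′-radiolabelled RNA carrying 7 randomized nucleotides for 10 min in 50 µL. Unbound RNA was separated by 8% native PAGE and sequenced. Relative association constants came from read-count changes of each RNA species compared with the control reaction, normalised to the cognate motif.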

Row | Binder | binding signal
1 | B1 | 0.00177 KA relative to UGCAUGU
2 | B2 | 0.00672 KA relative to UGCAUGU
3 | B3 | 0.0236 KA relative to UGCAUGU
4 | B4 | 0.00385 KA relative to UGCAUGU
5 | B5 | 0.0178 KA relative to UGCAUGU
6 | B6 | 0.034 KA relative to UGCAUGU
7 | B7 | 0.0242 KA relative to UGCAUGU
8 | B8 | 0.0275 KA relative to UGCAUGU
9 | B9 | 0.0319 KA relative to UGCAUGU
10 | B10 | 0.016 KA relative to UGCAUGU
11 | B11 | 0.0168 KA relative to UGCAUGU
12 | B12 | 0.0343 KA relative to UGCAUGU
13 | B13 | 0.0359 KA relative to UGCAUGU
14 | B14 | 0.0216 KA relative to UGCAUGU
15 | B15 | 0.0307 KA relative to UGCAUGU
16 | B16 | 0.0133 KA relative to UGCAUGU

Row | Binder | binding signal
17 | B17 | 0.0014 KA relative to UGCAUGU
18 | B18 | 0.0079 KA relative to UGCAUGU
19 | B19 | 0.00465 KA relative to UGCAUGU
20 | B20 | 0.00224 KA relative to UGCAUGU
21 | B21 | 0.0056 KA relative to UGCAUGU
22 | B22 | 0.0147 KA relative to UGCAUGU
23 | B23 | 0.0144 KA relative to UGCAUGU
24 | B24 | 0.0198 KA relative to UGCAUGU
25 | B25 | 0.0378 KA relative to UGCAUGU
26 | B26 | 0.0321 KA relative to UGCAUGU
27 | B27 | 0.0105 KA relative to UGCAUGU
28 | B28 | 0.0261 KA relative to UGCAUGU
29 | B29 | 0.0127 KA relative to UGCAUGU
30 | B30 | 0.00942 KA relative to UGCAUGU
31 | B31 | 0.0026 KA relative to UGCAUGU
